Among the data in PMC7862700, “An all-to-all approach to the identification of sequence-specific readers for epigenetic DNA modifications on cytosine” are binding signal values, retold here.

What all share (assay): DAPPL (digital affinity profiling via proximity ligation, sequencing); 10 mM Tris-HCl pH 7.5, 50 mM NaCl, 1 mM DTT, 4% glycerol, room temperature, 30 min; GST-TFs on glutathione beads, 16-mer random dsDNA library, 0.1% formaldehyde crosslink after washing; high values mean tight binding
What all share (conditions): protein: recombinant; tags: N-terminal GST; dsDNA, one strand shown

For test [1], the target named is T1, ERF (Homo sapiens, UniProt P50548 1-548).
T1 sequence: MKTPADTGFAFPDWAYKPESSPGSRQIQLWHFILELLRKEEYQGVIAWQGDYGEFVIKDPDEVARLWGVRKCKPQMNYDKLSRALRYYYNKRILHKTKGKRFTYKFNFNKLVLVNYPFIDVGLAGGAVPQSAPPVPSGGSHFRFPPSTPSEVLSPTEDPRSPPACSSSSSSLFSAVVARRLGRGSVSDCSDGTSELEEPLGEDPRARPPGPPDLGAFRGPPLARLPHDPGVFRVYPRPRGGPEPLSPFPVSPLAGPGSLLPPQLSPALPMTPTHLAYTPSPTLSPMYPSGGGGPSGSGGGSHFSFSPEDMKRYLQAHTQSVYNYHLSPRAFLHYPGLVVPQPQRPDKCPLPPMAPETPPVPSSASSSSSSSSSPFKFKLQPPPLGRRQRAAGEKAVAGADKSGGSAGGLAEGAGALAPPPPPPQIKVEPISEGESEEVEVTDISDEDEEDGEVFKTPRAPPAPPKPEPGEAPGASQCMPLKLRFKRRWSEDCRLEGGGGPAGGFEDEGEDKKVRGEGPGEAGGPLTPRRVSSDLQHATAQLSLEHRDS
The method, boiled down:
(§1)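 Human transcription factors fused to GST were expressed in yeast, captured on glutathione beads, given DNA barcodes and pooled with a GST-only negative control. Pools were incubated with 200 nmole of a 16-mer random double-stranded DNA library in Tris/NaCl/DTT/glycerol buffer at room temperature for 30 min. They were then washed, crosslinked with 0.1% formaldehyde, proximity-ligated (BsaI/T4 ligase, 1 h, 37 °C), PCR-amplified and sequenced on an Illumina NextSeq500. Binding signal is each 6-mer's read frequency for a factor divided by its frequency for the GST control.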

The target of test [2] is T2, ETV3L (Homo sapiens, UniProt Q6ZN32 1-361).
T2 sequence: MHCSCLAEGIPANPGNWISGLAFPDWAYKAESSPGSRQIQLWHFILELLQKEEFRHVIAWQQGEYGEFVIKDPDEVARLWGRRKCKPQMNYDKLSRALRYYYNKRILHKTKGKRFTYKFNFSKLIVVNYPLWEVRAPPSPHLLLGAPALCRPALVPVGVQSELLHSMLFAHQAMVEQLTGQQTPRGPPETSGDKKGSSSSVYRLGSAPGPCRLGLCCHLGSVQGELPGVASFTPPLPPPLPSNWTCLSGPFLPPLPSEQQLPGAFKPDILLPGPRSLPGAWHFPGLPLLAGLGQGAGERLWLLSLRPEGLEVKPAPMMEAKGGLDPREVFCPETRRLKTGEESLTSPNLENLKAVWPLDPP
The method, boiled down: as §1

Test [3] concerns the target T3, ETS2 (Homo sapiens, UniProt P15036 1-469).
T3 sequence: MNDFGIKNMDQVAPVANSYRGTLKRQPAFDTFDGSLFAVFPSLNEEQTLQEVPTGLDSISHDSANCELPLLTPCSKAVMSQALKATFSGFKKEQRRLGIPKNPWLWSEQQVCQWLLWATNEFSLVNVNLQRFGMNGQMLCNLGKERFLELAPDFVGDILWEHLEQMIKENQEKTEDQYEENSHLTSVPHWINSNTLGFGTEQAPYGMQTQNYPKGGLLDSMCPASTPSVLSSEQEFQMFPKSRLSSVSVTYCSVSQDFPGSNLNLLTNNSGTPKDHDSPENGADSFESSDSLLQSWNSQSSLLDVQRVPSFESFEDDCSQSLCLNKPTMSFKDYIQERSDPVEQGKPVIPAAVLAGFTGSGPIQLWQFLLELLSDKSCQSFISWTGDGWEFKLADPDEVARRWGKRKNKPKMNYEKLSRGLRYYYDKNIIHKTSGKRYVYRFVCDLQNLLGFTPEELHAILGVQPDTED
In short, it runs like this: as §1

Test [4] addresses T4, SPDEF (Homo sapiens, UniProt O95238 1-335).
T4 sequence: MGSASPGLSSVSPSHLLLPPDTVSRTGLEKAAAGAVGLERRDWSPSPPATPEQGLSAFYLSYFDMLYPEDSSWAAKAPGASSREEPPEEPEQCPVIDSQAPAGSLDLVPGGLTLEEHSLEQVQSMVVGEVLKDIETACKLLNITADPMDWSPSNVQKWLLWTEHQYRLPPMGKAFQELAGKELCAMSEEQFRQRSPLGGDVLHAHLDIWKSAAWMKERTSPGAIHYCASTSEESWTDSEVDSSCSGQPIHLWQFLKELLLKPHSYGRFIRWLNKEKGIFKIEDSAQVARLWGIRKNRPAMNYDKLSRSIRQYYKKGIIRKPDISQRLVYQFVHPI
The method, boiled down: as §1

Test [5] has as its target T5, ETV7 (Homo sapiens, UniProt Q9Y603 1-341).
T5 sequence: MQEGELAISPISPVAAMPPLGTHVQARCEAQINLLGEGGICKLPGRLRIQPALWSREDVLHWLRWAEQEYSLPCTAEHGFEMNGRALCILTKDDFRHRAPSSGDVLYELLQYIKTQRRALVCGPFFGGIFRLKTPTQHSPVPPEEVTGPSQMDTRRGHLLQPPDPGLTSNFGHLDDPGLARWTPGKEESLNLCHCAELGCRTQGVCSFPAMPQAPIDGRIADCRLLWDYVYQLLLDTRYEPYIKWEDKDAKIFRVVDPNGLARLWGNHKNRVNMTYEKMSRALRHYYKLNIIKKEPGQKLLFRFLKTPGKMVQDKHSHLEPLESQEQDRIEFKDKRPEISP
In short, it runs like this:
as §1

Test [6] deals with T6, ELF5 (Homo sapiens, UniProt Q9UKW6-2 1-255).
T6 sequence: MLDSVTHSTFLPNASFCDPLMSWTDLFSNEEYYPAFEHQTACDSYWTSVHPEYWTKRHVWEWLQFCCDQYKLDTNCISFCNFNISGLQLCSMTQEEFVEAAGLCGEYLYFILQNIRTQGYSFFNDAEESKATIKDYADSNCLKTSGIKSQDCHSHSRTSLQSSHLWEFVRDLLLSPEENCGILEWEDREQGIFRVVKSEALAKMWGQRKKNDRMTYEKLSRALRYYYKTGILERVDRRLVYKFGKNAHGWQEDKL
In short, it runs like this:
as §1

Test [7] addresses T7, ETV3 (Homo sapiens, UniProt P41162-2 1-143).
T7 sequence: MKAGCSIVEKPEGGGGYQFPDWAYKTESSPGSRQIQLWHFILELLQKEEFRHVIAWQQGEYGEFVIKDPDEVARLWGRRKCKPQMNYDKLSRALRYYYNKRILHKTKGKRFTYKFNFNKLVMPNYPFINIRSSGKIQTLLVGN
The method, boiled down: as §1

Test [8] concerns the target ETV6 (Homo sapiens, UniProt P41212 1-452). In short, it runs like this: as §1

ETV6, sequence (P41212 whole entry): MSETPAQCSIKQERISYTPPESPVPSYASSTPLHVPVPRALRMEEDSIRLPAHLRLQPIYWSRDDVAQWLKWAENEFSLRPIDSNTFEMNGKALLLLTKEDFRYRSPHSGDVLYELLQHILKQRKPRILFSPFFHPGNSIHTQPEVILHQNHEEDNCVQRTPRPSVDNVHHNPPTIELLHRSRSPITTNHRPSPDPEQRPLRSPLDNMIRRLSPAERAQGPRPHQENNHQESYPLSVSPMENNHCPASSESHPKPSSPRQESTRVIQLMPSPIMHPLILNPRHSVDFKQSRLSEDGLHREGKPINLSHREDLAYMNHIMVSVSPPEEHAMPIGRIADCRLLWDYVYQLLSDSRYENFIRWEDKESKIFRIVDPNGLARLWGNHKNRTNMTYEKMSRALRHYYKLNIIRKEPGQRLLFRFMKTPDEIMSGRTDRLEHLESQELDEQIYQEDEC

As to ACACTC, the binding signal in test [1] was 1.06 fold enrichment (6-mer frequency, TF over GST control); in test [2], 1.08 fold enrichment (6-mer frequency, TF over GST control); in test [3], 1.14 fold enrichment (6-mer frequency, TF over GST control); in test [4], 1.02 fold enrichment (6-mer frequency, TF over GST control); in test [5] it was 1.07 fold enrichment (6-mer frequency, TF over GST control); in test [6] it was 1.05 fold enrichment (6-mer frequency, TF over GST control). In addition, the binding signal is 1.16 fold enrichment (6-mer frequency, TF over GST control) in test [7] and 1.11 fold enrichment (6-mer frequency, TF over GST control) in test [8].
With TTGGCC, the binding signal is 1.08 fold enrichment (6-mer frequency, TF over GST control) in test [1]; 1.09 fold enrichment (6-mer frequency, TF over GST control) in test [2]; 1.01 fold enrichment (6-mer frequency, TF over GST control) in test [3]; 1.06 fold enrichment (6-mer frequency, TF over GST control) in test [4]; 1.12 fold enrichment (6-mer frequency, TF over GST control) in test [5]; 1.02 fold enrichment (6-mer frequency, TF over GST control) in test [6]. Moreover, the binding signal is 1.05 fold enrichment (6-mer frequency, TF over GST control) in test [7] and 1.05 fold enrichment (6-mer frequency, TF over GST control) in test [8].
As to GGTAAT, the binding signal is 1.13 fold enrichment (6-mer frequency, TF over GST control) in test [1]; 1.06 fold enrichment (6-mer frequency, TF over GST control) in test [2]; 1.08 fold enrichment (6-mer frequency, TF over GST control) in test [3]; 1.11 fold enrichment (6-mer frequency, TF over GST control) in test [4]; 1.14 fold enrichment (6-mer frequency, TF over GST control) in test [5]; 1.16 fold enrichment (6-mer frequency, TF over GST control) in test [6]. For the same sequence, the binding signal in test [7] is 1.06 fold enrichment (6-mer frequency, TF over GST control); in test [8] it was 1.16 fold enrichment (6-mer frequency, TF over GST control).
For the sequence CCCTCT, the binding signal in test [1] is 1.41 fold enrichment (6-mer frequency, TF over GST control); in test [2], 1.3 fold enrichment (6-mer frequency, TF over GST control); in test [3], 1.36 fold enrichment (6-mer frequency, TF over GST control); in test [4], 1.17 fold enrichment (6-mer frequency, TF over GST control); in test [5] it was 1.27 fold enrichment (6-mer frequency, TF over GST control); in test [6], 1.29 fold enrichment (6-mer frequency, TF over GST control). Also, the binding signal in test [7] is 1.4 fold enrichment (6-mer frequency, TF over GST control); in test [8], 1.31 fold enrichment (6-mer frequency, TF over GST control).
With GCGCTC, the binding signal is 1.2 fold enrichment (6-mer frequency, TF over GST control) in test [1]; 1.19 fold enrichment (6-mer frequency, TF over GST control) in test [2]; 1.2 fold enrichment (6-mer frequency, TF over GST control) in test [3]; 1.07 fold enrichment (6-mer frequency, TF over GST control) in test [4]; 1.04 fold enrichment (6-mer frequency, TF over GST control) in test [5]; 1.05 fold enrichment (6-mer frequency, TF over GST control) in test [6]. Besides, the binding signal in test [7] is 1.08 fold enrichment (6-mer frequency, TF over GST control); in test [8], 1.02 fold enrichment (6-mer frequency, TF over GST control).
As to TGTCCC, the binding signal in test [1] is 1.26 fold enrichment (6-mer frequency, TF over GST control); in test [2] it was 1.18 fold enrichment (6-mer frequency, TF over GST control); in test [3], 1.41 fold enrichment (6-mer frequency, TF over GST control); in test [4], 1.34 fold enrichment (6-mer frequency, TF over GST control); in test [5] it was 1.46 fold enrichment (6-mer frequency, TF over GST control); in test [6], 1.44 fold enrichment (6-mer frequency, TF over GST control). Besides, the binding signal was 1.2 fold enrichment (6-mer frequency, TF over GST control) in test [7] and 1.28 fold enrichment (6-mer frequency, TF over GST control) in test [8].
As for AAGTGG, the binding signal in test [1] is 1.24 fold enrichment (6-mer frequency, TF over GST control); in test [2], 1.17 fold enrichment (6-mer frequency, TF over GST control); in test [3], 1.19 fold enrichment (6-mer frequency, TF over GST control); in test [4], 1.06 fold enrichment (6-mer frequency, TF over GST control); in test [5], 1.31 fold enrichment (6-mer frequency, TF over GST control); in test [6], 1.24 fold enrichment (6-mer frequency, TF over GST control). The binding signal is 1.23 fold enrichment (6-mer frequency, TF over GST control) in test [7] and 1.3 fold enrichment (6-mer frequency, TF over GST control) in test [8].
